Screen size: about 330,000 compounds; about 230 (0.07%) were called active. Only a selection was taken, and actives are over-represented in it overall. Values without a mark were called inactive.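 The calls were made as follows: active = more than half of a compound's replicate wells show inhibition beyond 50%, single wells judged on their own value; inconclusive = some, but no more than half, of replicates pass 50% inhibition; inactive = no replicate passes 50% inhibition.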

For this assay, the target named is Lysine-specific demethylase 4C (Homo sapiens) (UniProt Q9H3R0). The assay is described as follows: JMJD2C H3K9me3 demethylation blockers – biochemical, fluorescence, DELFIA europium, primary screen (AID 2099).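 Also: signal counts dimethyl H3K9 product captured on neutravidin plate; 0% = median of DMSO wells and 100% = 0.3 times that DMSO median.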 As to conditions: GST-JMJD2C(1-420) H3K9me3 demethylation, at 2.35 µM, active compounds read high.
Lysine-specific demethylase 4C (Homo sapiens), sequence (Q9H3R0 1-420 limits assumed): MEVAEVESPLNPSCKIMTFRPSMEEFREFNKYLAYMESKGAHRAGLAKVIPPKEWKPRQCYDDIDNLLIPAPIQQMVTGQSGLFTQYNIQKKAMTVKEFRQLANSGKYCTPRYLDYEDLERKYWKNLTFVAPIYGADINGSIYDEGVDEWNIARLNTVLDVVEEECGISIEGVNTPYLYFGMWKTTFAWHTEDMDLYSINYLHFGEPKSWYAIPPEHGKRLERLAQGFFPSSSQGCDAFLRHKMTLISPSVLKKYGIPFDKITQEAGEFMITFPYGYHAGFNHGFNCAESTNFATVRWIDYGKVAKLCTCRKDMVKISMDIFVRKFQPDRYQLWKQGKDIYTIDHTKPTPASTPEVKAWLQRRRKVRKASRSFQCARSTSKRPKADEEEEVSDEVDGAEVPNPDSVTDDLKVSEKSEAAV
Broadly, the inhibition is the change of the read-out against control, counted positive when it falls. Consider `Cc1ccc2c(c1)=C/C(=C\c1c(O)[nH]c(=O)[nH]c1=O)C(=O)N=2`, for which the inhibition is 68.2% (active).

With `NCC(O)c1ccc(O)cc1` (stereo not given), the inhibition was 4.95%.

Regarding `O=c1[nH]c(O)c(C=Nc2cc(F)cc(F)c2)c(=O)[nH]1`, the inhibition is 8.75%.

With `COc1ccc(CN2CCN(c3ccccc3F)CC2)c(OC)c1`, the inhibition is 2.07%.

`O=C1N=c2ccccc2=C/C1=C\c1c(O)[nH]c(=S)[nH]c1=O`: the inhibition was 0.999%.

The values are drawn from PubChem BioAssay AID2099 (Broad Institute, 2009).
